Data published in the supplement of paper PMC13380429.

Experiments:
[1] = tested on: Vero E6 infected with SARS-CoV-2; assay: morphology score (similarity to uninfected cells); higher = more like uninfected cells; settings: 24 h
[2] = tested on: Vero E6 infected with SARS-CoV-2; assay: SARS-CoV-2 infection rate relative to infected DMSO; higher = more infection, active = 60 or less; settings: 24 h

| SMILES | morphology score [1] | SARS-CoV-2 infection rate [2] |
| --- | --- | --- |
| CN(C)C(=O)Oc1ccc[n+](C)c1 [mestinon] (10 µM) | 0.0902 | 121% (inactive) |
| C[C@]12C[C@H](O)[C@H]3[C@@H](CCC4=CC(=O)CC[C@@]43C)[C@@H]1CC[C@@H]2C(=O)CO [corticosterone] (10 µM) | 0.0999 | 110% (inactive) |
| N[C@@H](Cc1c[nH]c2ccc(O)cc12)C(=O)O [5-hydroxytryptophan] (10 µM) | 0.197 | 104% (inactive) |
| CC(=O)OCC(=O)[C@@]1(O)CC[C@H]2[C@@H]3CCC4=CC(=O)CC[C@]4(C)[C@H]3C(=O)C[C@@]21C [cortisone-acetate] (10 µM) | -0.0698 | 87.5% (inactive) |
| O=C(c1c2ccccc2cc2ccccc12)N1CCC(N2CCC[C@@H](C(=O)N3CCOCC3)C2)CC1 (10 µM) | 0.0309 | 93.5% (inactive) |
| N[C@@H](C(=O)O)c1ccc(C(=O)O)c(O)c1 (racemic) [4-carboxy-3-hydroxyphenylglycine-(RS)] (10 µM) | 0.126 | 101% (inactive) |
| CC(=O)N(C)c1cccc(-c2ccnc3c(C(=O)c4cccs4)cnn23)c1 [indiplon] (10 µM) | -0.213 | 116% (inactive) |
| O=C(O)COc1cccc(-c2ocnc2-c2nc(-c3ccccc3)c(-c3ccccc3)o2)c1 (10 µM) | 0.194 | 102% (inactive) |
| CCCCCCCCCCCCCCCC(=O)OC(CC(=O)[O-])C[N+](C)(C)C (stereo not drawn) [palmitoylcarnitine] (0.833333 µM) | -0.0181 | 106% (inactive) |
| CCCCCCN(CCCCCC)C(=O)Cc1c(-c2ccc(F)cc2)[nH]c2ccccc12 (10 µM) | -0.0301 | 106% (inactive) |
| CCCCC(CC)CNC(=N)NC(=N)NCCCCCCNC(=N)NC(=N)NCC(CC)CCCC (stereo not drawn) [alexidine] (0.833333 µM) | -0.0694 | 104% (inactive) |
| CSc1ccc(C(=O)N[C@@H]2CCCC[C@@H]2NC(=O)CNC(=O)c2cc(C(F)(F)F)ccc2NC(=O)NC(C)C)cc1 (10 µM) | 0.07 | 93.5% (inactive) |
| Cc1nccn1CCC(C(N)=O)(c1ccccc1)c1ccccc1 [imidafenacin] (10 µM) | 0.133 | 93% (inactive) |
| O=C(Nc1ccc(-c2ccnc(Nc3ccc(N4CCOCC4)cc3)n2)cc1)C1CCCN1 (stereo not drawn) (10 µM) | 0.607 | 73.5% (inactive) |
| CCCCCCCCCCCCCCCC(=O)OC[C@H](O)[C@H]1OC(=O)C(O)=C1O [L-ascorbyl-6-palmitate] (10 µM) | -0.0423 | 112% (inactive) |
| O=C(O)C(=O)Nc1cccc(-c2nnn[nH]2)c1 [acitazanolast] (10 µM) | 0.235 | 95% (inactive) |
| CC(C)OC(=O)[C@H](C)N[P@](=O)(CO[C@H](C)Cn1cnc2c(N)ncnc21)Oc1ccccc1 [tenofovir-alafenamide] (10 µM) | -0.0883 | 106% (inactive) |
| N#C[C@@H]1C[C@@H]2C[C@@H]2N1C(=O)[C@@H](N)C12CC3CC(CC(O)(C3)C1)C2 (10 µM) | -0.0311 | 105% (inactive) |
| CC1(N2CCC(n3c([C@@H]4CCCNC4)nc4ccccc43)CC2)CCCCCCC1 (10 µM) | 0.62 | 22% (active) |
| COc1ccc(/C=C/C(=O)Nc2ccccc2C(=O)O)cc1OC [tranilast] (10 µM) | 0.0917 | 108% (inactive) |
| Cc1ccc(-n2nc(C(C)(C)C)cc2NC(=O)Nc2ccc(OCCN3CCOCC3)c3ccccc23)cc1 [doramapimod] (10 µM) | 0.482 | 86% (inactive) |
| O=C(O)Cc1sc(-c2ccccc2)nc1-c1ccc(Cl)cc1 [fentiazac] (10 µM) | 0.0803 | 100% (inactive) |
| COc1ccc(-c2oc3c(CC=C(C)C)c(O[C@@H]4O[C@H](CO)[C@@H](O)[C@H](O)[C@H]4O)cc(O)c3c(=O)c2O[C@@H]2O[C@@H](C)[C@H](O)[C@@H](O)[C@H]2O)cc1 [icariin] (10 µM) | 0.141 | 106% (inactive) |
| CONC(=N)c1ccc(-c2ccc(-c3ccc(C(=N)NOC)cc3)o2)cc1 [pafuramidine] (10 µM) | 0.0672 | 106% (inactive) |
| O=[N+]([O-])c1c(Nc2cc(F)cc(Cl)c2)ccc2nonc12 (10 µM) | 0.097 | 94.5% (inactive) |
| O=C(Nc1ccc(C(O)(C(F)(F)F)C(F)(F)F)cc1)c1ccc(C(F)(F)F)cc1 (10 µM) | 0.265 | 85% (inactive) |
| NCCCCCC(O)(P(=O)(O)O)P(=O)(O)O [neridronic-acid] (10 µM) | 0.208 | 91% (inactive) |

| SMILES | morphology score [1] | SARS-CoV-2 infection rate [2] |
| --- | --- | --- |
| Ic1cncc(OC[C@@H]2CCN2)c1 (10 µM) | 0.114 | 101% (inactive) |
| O=C(OCCOCCO)c1ccccc1Nc1cccc(C(F)(F)F)c1 [etofenamate] (10 µM) | -0.0601 | 112% (inactive) |
| CC(=O)OCC(=O)[C@@]1(O)CC[C@H]2[C@@H]3CCC4=CC(=O)C=C[C@]4(C)[C@@]3(F)[C@@H](O)C[C@@]21C [isoflupredone-acetate] (10 µM) | 0.155 | 98% (inactive) |
| CC(C)(CCCCCC(O)CCCCCC(C)(C)C(=O)O)C(=O)O [bempedoic-acid] (10 µM) | 0.0218 | 110% (inactive) |
| CC1(C)NC(=O)N(c2ccc([N+](=O)[O-])c(C(F)(F)F)c2)C1=O [nilutamide] (10 µM) | 0.15 | 108% (inactive) |
| COc1cc(Br)c(S(=O)(=O)Nc2ccc(Cl)c(O[C@@H]3CCN(C)C3)c2)cc1OC (10 µM) | -0.105 | 102% (inactive) |
| COc1ccc(/C=C\c2cc(OC)c(OC)c(OC)c2)cc1O [combretastatin-A-4] (10 µM) | 0.000765 | 98.5% (inactive) |
| CN(CCOc1ccc(-c2ccc3c(c2)OCO3)cc1C(C)(C)C)CC(=O)O (10 µM) | -0.0713 | 102% (inactive) |
| CCCN(CC1CC1)c1nc(C)nc(Nc2c(Cl)cc(Cl)cc2Cl)c1Cl (10 µM) | 0.143 | 102% (inactive) |
| Nc1ccc(S(=O)(=O)Nc2cnc3ccccc3n2)cc1 [sulfaquinoxaline] (10 µM) | 0.114 | 104% (inactive) |
| CN(C)CCOC(c1ccccc1)c1ccccc1.Cn1c(=O)c2[nH]c(Cl)nc2n(C)c1=O [dimenhydrinate] (10 µM) | -0.0688 | 110% (inactive) |
| C[C@@H](N)[C@@H](O)c1ccccc1 [1S,2R-phenylpropanolamine] (10 µM) | -0.131 | 114% (inactive) |
| CC1(C)CNc2cc(NC(=O)c3cccnc3NCc3ccncc3)ccc21 [motesanib] (10 µM) | 0.196 | 108% (inactive) |
| CNC(=O)Nc1ccc(-c2nc(N3CC4CCC(C3)O4)c3cnn(C4CCC5(CC4)OCCO5)c3n2)cc1 (0.833333 µM) | -0.104 | 100% (inactive) |
| CC(C)C[C@H](NC(=O)CNC(=O)[C@H](Cc1ccc(O)cc1)NC(=O)[C@H](CO)NC(=O)[C@H](Cc1c[nH]c2ccccc12)NC(=O)[C@H](Cc1cnc[nH]1)NC(=O)[C@@H]1CCC(=O)N1)C(=O)N[C@@H](CCCNC(=N)N)C(=O)N1CCC[C@H]1C(=O)NCC(N)=O [gonadorelin] (10 µM) | -0.182 | 104% (inactive) |
| CN(NC(=O)CC(=O)NN(C)C(=S)c1ccccc1)C(=S)c1ccccc1 [elesclomol] (10 µM) | 0.879 | 19.5% (active) |
| O=C(NCc1ccccc1)OCCO [buramate] (10 µM) | 0.237 | 84.5% (inactive) |
| Cc1sc(C)c(C(=O)NC2(c3ccc(C(=O)O)cc3)CC2)c1Cc1ccc(C(F)(F)F)cc1 (10 µM) | 0.187 | 108% (inactive) |
| CCN(CC)CCOC(=O)c1cc(Cl)c(N)cc1OC (10 µM) | 0.128 | 104% (inactive) |
| CCCCC[C@H](O)/C=C/[C@H]1[C@H](O)CC(=O)[C@@H]1C/C=C\CCCC(=O)O [dinoprostone] (10 µM) | 0.144 | 95.5% (inactive) |
| Cc1c(C(=O)N2CCOc3ccc(-c4ccc(N)nc4)cc3C2)ccc(S(C)(=O)=O)c1F (0.833333 µM) | -0.0918 | 110% (inactive) |
| Cc1nc(-c2cn3c(n2)-c2ccc(-c4cnn(C(C)(C)C(N)=O)c4)cc2OCC3)n(C(C)C)n1 [taselisib] (0.833333 µM) | -0.0504 | 98.5% (inactive) |
| COc1cc(CNC(=O)CCCC/C=C/C(C)C)ccc1O [capsaicin] (10 µM) | 0.0697 | 107% (inactive) |
| c1cc(-c2sc(-c3ccncc3)c(-c3ccncc3)c2-c2ccncc2)ccn1 (10 µM) | 0.0438 | 93% (inactive) |
| CC(=O)Nc1cccc(Nc2ncnc(N3CCC(OCc4ccc(OC(F)(F)F)cc4)CC3)n2)c1C (10 µM) | 0.184 | 110% (inactive) |
| C/C(=C\CNc1ncnc2[nH]cnc12)CO [zeatin] (10 µM) | -0.0215 | 106% (inactive) |
| O=C1/C(=C/c2ccccc2)C[C@@]2(O)[C@H]3Cc4ccc(O)c5c4[C@@]2(CCN3CC2CC2)[C@H]1O5 (0.833333 µM) | 0.732 | 23.5% (active) |
